Bioassay records (PubChem)
RecA intein inh: blocks M. tuberculosis RecA intein splicing; P9WHJ3; cell-free RecA intein splicing, fluorescence; inhibition, % (test concentration not listed); 290,000 tested, 0.75% active; AID 2221; in the data active means inhibition above about 30%;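 further: 0% = vehicle wells and 100% = reference inhibitor control wells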
Target sequence (P9WHJ3 whole entry, looked up): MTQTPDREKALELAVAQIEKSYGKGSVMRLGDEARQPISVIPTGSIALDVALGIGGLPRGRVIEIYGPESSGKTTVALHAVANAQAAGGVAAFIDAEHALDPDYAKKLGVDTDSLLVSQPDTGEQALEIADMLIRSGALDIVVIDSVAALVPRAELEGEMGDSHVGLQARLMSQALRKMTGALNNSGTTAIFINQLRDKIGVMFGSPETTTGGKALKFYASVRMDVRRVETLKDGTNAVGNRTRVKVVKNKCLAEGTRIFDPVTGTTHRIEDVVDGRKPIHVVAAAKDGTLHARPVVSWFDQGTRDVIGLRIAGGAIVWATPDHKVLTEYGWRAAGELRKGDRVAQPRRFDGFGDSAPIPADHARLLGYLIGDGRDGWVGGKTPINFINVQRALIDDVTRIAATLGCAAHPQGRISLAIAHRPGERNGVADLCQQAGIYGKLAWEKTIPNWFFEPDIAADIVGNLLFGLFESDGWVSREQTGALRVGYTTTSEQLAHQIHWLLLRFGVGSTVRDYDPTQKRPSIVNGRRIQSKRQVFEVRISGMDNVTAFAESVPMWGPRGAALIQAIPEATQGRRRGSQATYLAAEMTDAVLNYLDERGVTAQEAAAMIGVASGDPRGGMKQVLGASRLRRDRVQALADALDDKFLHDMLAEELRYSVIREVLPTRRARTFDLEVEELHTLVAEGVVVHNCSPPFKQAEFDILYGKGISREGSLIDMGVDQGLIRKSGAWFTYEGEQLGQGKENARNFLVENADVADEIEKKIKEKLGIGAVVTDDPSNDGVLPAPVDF
Rv3671c protease: inhibitors of M. tuberculosis serine protease Rv3671c; AID 2606; inhibition, % at 5.96 µM; 320,000 tested, 0.048% active; P9WHR9; in the data active means inhibition above about 38%;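 further: extracellular domain of Rv3671c used as enzyme; 0% = enzyme with DMSO and 100% = no enzyme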
PriA SSB inh: K. pneumoniae PriA-SSBct interaction inhibition. AlphaScreen SSBct-PriA binding, biotinylated peptide. inhibition, % at 33 µM. 430,000 tested, 0.6% active. AID 1272365; in the data active means inhibition mostly above about 37%, no sharp cut-off; inactive means mostly below about 20%;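 further: plate controls were negative control peptide for no effect and reference peptide for full effect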
UGM FP inh: Mtb UDP-galactopyranose mutase inhibition; inhibition, % at 10 µM; AID 504406; purified UGM, fluorescence polarization probe displacement; 320,000 tested, 0.06% active; in the data active means inhibition above about 10%, passing the limit was not always enough
Mtb betalactam: beta-lactam sensitization of Mtb H37Rv | inhibition, % at 25 µM | M. tuberculosis H37Rv growth with meropenem, percent inhibition | 330,000 tested, 0.27% active | AID 434955; call rule not given here;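 further: growth measured after seven days incubation then overnight dye step; 0% = bacteria only wells and 100% = bacteria with antibiotic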
* hit, by the source's call; ? = inconclusive; · = no result given; ! = not confirmed by another sample. In the library only some 1.1% were active in any assay of this set; here they are far more common.

SMILES	RecA intein inh	Rv3671c protease	PriA SSB inh	UGM FP inh	Mtb betalactam
COc1ccc(NC(=O)CSc2n[nH]c(-c3ccccc3)n2)cc1	·	·	30.8	·	·
O=c1c(Cl)c(Nc2cccc(Cl)c2)cnn1-c1nc2ccccc2s1	0.7	-5.2	0.2	0.8	?
Cc1oncc1C(=O)NCCn1ccnc1-c1ncccn1	·	·	46.0*	·	·
CCOC(=O)c1ccccc1Nc1cn(C(C)=O)c2ccccc12	5.0	6.0	-13.7	3.4	69.5
Cc1ccccc1C1=C/C(=C(\SS/C(C(=O)c2ccc(OCC(=O)O)c(Cl)c2Cl)=C2\C=C(c3ccccc3C)SS2)C(=O)c2ccc(OCC(=O)O)c(Cl)c2Cl)SS1	·	·	62.1*	·	·
CCCNc1nc(SCC)nc2c1cnn2CCNC(=O)c1c(-c2ccccc2Cl)noc1C	·	·	88.0*	·	·
CCN(CC)C(=O)c1cccc2c1C(=O)c1ccccc1-2	·	2.5	-13.7	-1.0	-0.8
Nc1nc(-c2cccc(-c3csc(N)n3)n2)cs1	·	·	113.5*	·	·
O=C(NC1=C(Nc2ccc(F)cc2)C(=O)c2ccccc2C1=O)c1ccc(Cl)cc1	58.9*	-52.5	8.8	0.4	9.7
CCOC1=C/C(=C/c2c(N)n3oc(C)cc3nc2=O)C=CC1=O	37.7*	4.8	·	2.9	3.1
CC1Cc2ccccc2N1C(=O)CSc1nccc(=O)[nH]1 (stereo unspecified)	-0.4	-1.9	3.2	3.0	-7.9
O=C1c2ccccc2C2=Nc3ccccc3SC(c3ccc(Cl)cc3)C12 (stereo unspecified)	13.2	-9.5	53.0*	0.9	77.6
C/C(CC(=O)Nc1cc(C)ccn1)=N\NC(=O)c1ccc(C)cc1	61.5*	2.9	·	-0.1	9.3
COc1ccc(NC(=S)NN=C2CC(C)(C)Oc3ccc(O)cc32)cc1	·	·	47.2*	·	·
Oc1ccc(CN2CCN(Cc3ccccc3)CC2)c2cccnc12	-21.8	8.0	103.3*	4.5	5.0
c1ccc2[nH]c3cc4ncnc4cc3nc2c1	60.0*	-10.7	4.4	9.1	79.1
O=C(NN=Cc1ccco1)c1cc([N+](=O)[O-])cc([N+](=O)[O-])c1	·	·	-1.9	·	·
O=C(NCCc1c[nH]c2ccccc12)Nc1ccccc1	-0.1	8.1	5.2	2.2	0.1
COc1cc(C(=O)Nc2ccc(-c3nc4ccc(C)cc4s3)cc2)on1	·	·	-30.0	·	·
OCc1ccc(-c2nn(Cc3ccccc3)c3ccccc23)o1	7.1	-11.6	41.5*	1.6	5.6
O=C(NNC(=O)c1ccc(NC(=O)c2ccccc2)cc1)c1ccc(F)cc1	-1.5	-7.9	-21.5	0.6	-5.3
O=C(CSc1ccc(Cl)cc1)Nc1nnc(-c2ccccn2)o1	·	·	35.0*	·	·
COc1nc(NC(C)C)nc(N(C#N)CN2C(=O)c3ccccc3S2(=O)=O)n1	60.9*	-1.2	-9.8	0.2	4.3
CCN1CCCc2cc(CN(CCN3CCOCC3)C(=S)Nc3cccc(Cl)c3)ccc21	5.7	6.3	52.1*	-0.4	14.7
O=S(=O)(NCC(c1ccsc1)N1CCCC1)c1cccc(F)c1 (stereo unspecified)	·	·	-7.0	·	·
SMILES	RecA intein inh	Rv3671c protease	PriA SSB inh	UGM FP inh	Mtb betalactam
CC(=O)N1CCC(C(=O)O)(c2ccccc2)CC1	·	·	10.0	·	·
CCOc1cc(C2C(C#N)=C(N)Oc3n[nH]c(C)c32)ccc1OCCN1CCOCC1 (stereo unspecified)	48.3*	-4.5	-9.6	-0.9	-1.4
O=S(=O)(O)c1cccc2c(N=Nc3ccc(O)c4ncccc34)cccc12	10.4	27.4	61.9*	1.2	9.1
O=c1c2ccccc2c(-c2n[nH]c(=S)o2)nn1Cc1ccccc1	8.0	-0.8	-6.1	6.5	-5.0
Cc1nn(-c2ccccc2)c(N)c1N=Nc1ccc(Cl)cc1	·	-0.3	70.6	0.0	97.9
Cc1ccccc1OCC(=O)NC[C@@H](c1cccn1C)N1CCOCC1	·	·	-1.0	·	·
CCOC(=O)/C(C#N)=C\c1cccnc1	1.0	2.0	-5.5	-1.3	2.0
O=S(=O)(C1CC1)N1CCC(CSc2ccccn2)CC1	·	·	2.0	·	·
Cc1ccc(C)c(-c2ccc(=O)n(Cc3cccc(Br)c3)n2)c1	30.0*	-5.8	-7.5	3.2	54.4
COc1ccc(C)cc1NC(=O)C(=O)NCC(c1ccc2c(c1)CCN2C)N(C)C (stereo unspecified)	·	·	53.0*	·	·
CN1CCN(c2nc3ccc(NC(=O)c4cc5ccccc5o4)cc3s2)CC1	·	·	-14.0	·	·
Cc1cc2cc(CNC(=S)NC(C)(C)C)ccc2[nH]1	·	·	51.2	·	·
OCCN1CCN(c2nc(-c3ccccc3)c3cc(Cl)ccc3n2)CC1	-259.3	1.6	-3.3	-0.9	48.2
O=C(O)c1cc(-n2ccnc2)ccn1	·	·	72.2*	·	·
CCc1c(C)nc(SCC(=O)Nc2ccc(Br)cc2)[nH]c1=O	0.6	-0.9	100.6*	1.5	2.9
CC(=O)Nc1ccc(C)c([N+](=O)[O-])c1	-0.5	7.6	-15.8	1.3	-9.5
COC(=O)c1c(C)oc2ccc(N(C(=O)c3ccncc3)S(=O)(=O)c3ccc4ccccc4c3)cc12	38.4*	-13.6	-18.7	1.1	7.3
Oc1c(Br)cc(C=NNc2nncc3ccccc23)cc1Br	·	·	-8.6	·	·
O=C(NCCc1c[nH]c2ccccc12)c1csc(Nc2ccccc2)n1	·	·	28.0*	·	·
Cc1cccc(NC(=O)NCC(c2ccco2)N2CCc3ccccc3C2)c1 (stereo unspecified)	·	·	3.0	·	·
Cc1ccc(SCCC(=O)Nc2nnc(-c3ccccn3)o2)cc1	·	·	10.0	·	·
Cc1cc(F)ccc1S(=O)(=O)Nc1ccc2c(c1)CCC(=O)N2	·	·	-17.0	·	·
Cc1ccc(S(=O)(=O)N[C@@H](CCCCN)C(=O)CCl)cc1	50.4*	-1.8	-3.5	-0.5	1.2
Cc1[nH]c2ccccc2c1C(c1ccc([N+](=O)[O-])cc1)C(C#N)C#N (stereo unspecified)	·	·	59.0	·	·
COc1ccccc1/C=C1/C(=O)N(c2ccccc2)N=C1C	58.0*	-138.2	-6.8	-3.2	-0.9
SMILES	RecA intein inh	Rv3671c protease	PriA SSB inh	UGM FP inh	Mtb betalactam
Cc1cc2ncccc2[nH]c1=O	·	·	-5.0	·	·
COC(=O)C1=CC(C(=O)c2cccs2)=NN(c2ccc(OC)cc2)C1C(=O)OC (stereo unspecified)	15.4	-0.5	38.9*	21.4*	5.8
Cc1nn(-c2ccccc2)c(N)c1N=Nc1cccc(S(=O)(=O)N2CCOCC2)c1	0.7	0.5	47.0*!	2.5	-4.5
O=C(Nc1ccc(F)c(Cl)c1)Nc1c[nH]c2ccccc12	·	·	54.0*	·	·
Cn1nc(C(=O)N2CCN(C(c3ccccc3)c3ccccc3)CC2)ccc1=O	·	·	-9.0	·	·
Cc1[nH]nc2c1C(C(C)C)C(C#N)=C(N)O2 (stereo unspecified)	·	-3.9	-9.8	0.9	-18.2
Nc1ccc2nc(-c3ccc(N)c(Cl)c3)[nH]c2c1	-21.5	29.1	43.9*	-5.8	-10.8
CC(C)CCN1C(=O)c2cccc3c(N)ccc(c23)C1=O	-404.7	6.0	-81.5	18.1*	-5.9
COCCCn1c(=O)/c(=C\c2ccccc2OC(C)C)s/c1=C(/C#N)C(=O)Nc1ccc(C(=O)O)cc1	-9.7	-18.0	·	15.1*	·
COc1ccc(CNC(=O)CCc2csc(NC(=O)Nc3ccccc3)n2)cc1	·	·	-9.0	·	·
Cn1nc(-c2ccc(NS(=O)(=O)c3ccc(OC(F)(F)F)cc3)cc2)ccc1=O	·	·	-10.0	·	·
Cc1ccc(NC(=O)CN2CC(c3nc(-c4cccs4)no3)C2)cc1Cl	·	·	-11.0	·	·
CC(O)=C(C=Nc1ccccc1)C(=O)Nc1ccccc1	·	·	-12.2	·	·
CN(C)CCCN(C(=O)c1ccc2ccccc2c1)c1nc2cc3c(cc2s1)OCO3	-2.3	-5.0	28.6	1.6	4.0
